The source of these data is article PMC4336329 (PLoS ONE, 2015).

The whole screen tested about 310,000 compounds, of which about 14,000 (4.5%) showed an effect of 50% or more. Effects have a minus sign here. What follows is part of a selection rich in strong results, with near analogues and random picks from the rest.
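Further: peak tail current of the secondary pulse compared with the same well before compound.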

Chain of human ether-à-go-go-related gene (hERG) potassium channel (Q12809 whole entry, looked up): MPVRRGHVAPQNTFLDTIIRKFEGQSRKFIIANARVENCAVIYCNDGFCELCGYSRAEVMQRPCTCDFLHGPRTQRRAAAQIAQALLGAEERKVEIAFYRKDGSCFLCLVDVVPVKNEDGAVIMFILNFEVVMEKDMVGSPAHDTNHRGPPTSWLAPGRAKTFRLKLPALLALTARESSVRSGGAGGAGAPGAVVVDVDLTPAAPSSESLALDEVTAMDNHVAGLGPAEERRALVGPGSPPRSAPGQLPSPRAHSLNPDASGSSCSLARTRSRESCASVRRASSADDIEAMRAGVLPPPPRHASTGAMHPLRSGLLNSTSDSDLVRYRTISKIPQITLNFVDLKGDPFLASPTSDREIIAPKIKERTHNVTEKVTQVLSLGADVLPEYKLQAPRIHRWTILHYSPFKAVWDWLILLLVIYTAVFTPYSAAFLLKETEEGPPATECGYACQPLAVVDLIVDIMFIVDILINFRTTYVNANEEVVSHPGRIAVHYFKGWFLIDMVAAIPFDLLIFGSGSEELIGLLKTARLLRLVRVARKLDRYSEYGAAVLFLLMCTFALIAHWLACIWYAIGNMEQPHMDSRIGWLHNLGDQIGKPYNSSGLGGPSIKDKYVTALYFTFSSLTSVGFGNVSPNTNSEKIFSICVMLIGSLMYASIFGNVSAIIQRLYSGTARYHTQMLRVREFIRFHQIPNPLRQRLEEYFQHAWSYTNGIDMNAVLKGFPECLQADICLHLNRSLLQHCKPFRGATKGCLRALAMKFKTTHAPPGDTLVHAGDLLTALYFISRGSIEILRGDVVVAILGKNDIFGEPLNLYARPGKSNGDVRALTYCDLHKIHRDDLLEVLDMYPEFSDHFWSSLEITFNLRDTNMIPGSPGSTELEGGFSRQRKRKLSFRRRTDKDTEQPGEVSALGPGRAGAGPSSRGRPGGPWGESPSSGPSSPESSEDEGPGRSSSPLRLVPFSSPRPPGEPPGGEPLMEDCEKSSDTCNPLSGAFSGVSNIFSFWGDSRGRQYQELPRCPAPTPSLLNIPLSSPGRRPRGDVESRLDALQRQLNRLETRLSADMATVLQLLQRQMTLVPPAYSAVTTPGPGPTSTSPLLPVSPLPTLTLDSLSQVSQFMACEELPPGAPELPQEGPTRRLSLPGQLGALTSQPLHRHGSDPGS

The test has as its target human ether-à-go-go-related gene (hERG) potassium channel (human, UniProt Q12809). The experiment in a line: primary screen, population patch clamp on CHO cells stably expressing hERG; higher = less effect of the substance.
`O=C(NCCc1cccc(Cl)c1)C1CCC(=O)N(Cc2ccc(Cl)cc2)C1` (stereo not shown): the “hERG current change (%, negative = inhibition) at 10uM” value is recorded as -52.3%.

For `CCOC(=O)c1c[nH]c2ccc3ccccc3c2c1=O`, the “hERG current change (%, negative = inhibition) at 10uM” value amounted to 13%.

As for `CN(C)c1ccc(C(=S)N2CCN(c3ccc([N+](=O)[O-])cc3)CC2)cc1`, the “hERG current change (%, negative = inhibition) at 10uM” value was -18.7%.

On to `CCCc1ccc(C2=Nn3c(nnc3C(C)C)SC2)cc1`, for which the “hERG current change (%, negative = inhibition) at 10uM” value amounted to -6.25%.

Regarding `Cc1ccc(CSCCNC(=O)c2ccc(Cl)c(S(=O)(=O)N3CCOCC3)c2)cc1`, the “hERG current change (%, negative = inhibition) at 10uM” value stood at -40.5%.

For the compound `O=C(CSc1nnc(-c2ccccc2)o1)N1CCOCC1`, the “hERG current change (%, negative = inhibition) at 10uM” value is on record as 6.37%.

With `COc1ccccc1NC(=O)CN1CCN(CC(=O)Nc2ccc3c(c2)OCCO3)CC1`, the “hERG current change (%, negative = inhibition) at 10uM” value is listed as -34.4%.

With `Cc1c(C(C)O)nnn1-c1nonc1N` (stereo not shown), the “hERG current change (%, negative = inhibition) at 10uM” value is recorded as -2.42%.

Take `CCOc1ccc(NC(=O)CN(C)C(=O)c2cccnc2Sc2ccc(C)c(C)c2)cc1OCC`: the “hERG current change (%, negative = inhibition) at 10uM” value is 0.0885%.

Turning to `CCN(CC)C(=O)N1CCC(NC(=O)c2ccccc2)CC1`, the “hERG current change (%, negative = inhibition) at 10uM” value is 12.6%.

Consider `O=c1[nH]c(N2CCN(Cc3ccccc3)CC2)nc2c1CCC2`, for which the “hERG current change (%, negative = inhibition) at 10uM” value was 18.9%.

For `CCOc1ccc(C2c3cc(OC)c(OC)cc3CC(=O)N2c2ccccc2)cc1` (stereo not shown), the “hERG current change (%, negative = inhibition) at 10uM” value is listed as -26.5%.

As to `C=CCc1cccc2cc(C(=O)OCC)c(=O)oc12`, the “hERG current change (%, negative = inhibition) at 10uM” value was -42.3%.

For `COc1ccc2c(c1)[nH]c1c(=O)n(CCN3CCCC3)cnc12`, the “hERG current change (%, negative = inhibition) at 10uM” value was determined as -46.3%.

`O=C(NCCCN1CCOCC1)c1c(O)c2cc(Br)cc(Br)c2[nH]c1=O`: the “hERG current change (%, negative = inhibition) at 10uM” value is on record as -64.6%.

Turning to `O=C1CC(N2CCN(C/C=C/c3ccccc3)CC2)C(=O)N1CCc1ccccc1` (stereo not shown), the “hERG current change (%, negative = inhibition) at 10uM” value is recorded as -58.1%.

In the case of `CCN1CCCC1Cn1cnc2c([nH]c3ccc(OC)cc32)c1=O` (stereo not shown), the “hERG current change (%, negative = inhibition) at 10uM” value is recorded as -66.1%.

On to `O=C(CN1CCCCCCC1)N/N=C/c1ccc([N+](=O)[O-])o1`, for which the “hERG current change (%, negative = inhibition) at 10uM” value is -52.1%.

As for `Cl.O=C(CN1CCN(C(=O)c2cccc(F)c2)CC1)NC1CCCCC1`, the “hERG current change (%, negative = inhibition) at 10uM” value is 2.39%.

Consider `CCN(CC)CCNC(=O)c1cc2cc3ccc(OC)cc3nc2o1`, for which the “hERG current change (%, negative = inhibition) at 10uM” value is -18%.

On to `O=C(NCc1ccc(Cl)cc1Cl)Nc1ccccc1`, for which the “hERG current change (%, negative = inhibition) at 10uM” value is listed as 2.75%.

On to `CC(=O)N1CCN(c2ccc(NC(=O)c3cccc([N+](=O)[O-])c3)cc2)CC1`, for which the “hERG current change (%, negative = inhibition) at 10uM” value is -3.59%.

For the compound `O=C(c1ccco1)N1CCN(Cc2cn[nH]c2-c2ccc(F)cc2F)CC1`, the “hERG current change (%, negative = inhibition) at 10uM” value is -12.8%.

With `O=C(Cn1ccc(NC(=O)OCc2ccccc2)nc1=O)NCCCn1ccnc1`, the “hERG current change (%, negative = inhibition) at 10uM” value was determined as 6.72%.

On to `CN1CCN(S(=O)(=O)c2cccc(C(=O)N(Cc3nnc(-c4ccc(Cl)cc4)o3)C3CC3)c2)CC1`, for which the “hERG current change (%, negative = inhibition) at 10uM” value is -49.3%.

`CCCn1cnc2cc(NCc3ccccn3)ccc21`: the “hERG current change (%, negative = inhibition) at 10uM” value is on record as -18.8%.

For `CS(=O)(=O)Nc1cccc(C2=NN(S(=O)(=O)c3ccccc3)C(c3ccco3)C2)c1` (stereo not shown), the “hERG current change (%, negative = inhibition) at 10uM” value is given as -29.9%.

On to `Cc1nc(N2CCC(C(N)=O)CC2)c2c(-c3cccs3)csc2n1`, for which the “hERG current change (%, negative = inhibition) at 10uM” value was -0.812%.

Consider `Cc1cccc(CN2CCN(CC(=O)NCCCN3CCN(c4ccc(F)cc4)CC3)C2=O)c1`, for which the “hERG current change (%, negative = inhibition) at 10uM” value is listed as -69.8%.

`CC(C)c1ccc(S(=O)(=O)N2CCN(CC(=O)Nc3ccc(Cl)cc3F)CC2)cc1`: the “hERG current change (%, negative = inhibition) at 10uM” value is reported as -15.9%.

On to `COc1ccc(CC2(CO)CCN(Cc3cnc(-c4ccccc4C)nc3)CC2)cc1`, for which the “hERG current change (%, negative = inhibition) at 10uM” value was -20.6%.

Consider `CCOc1cccc(/C=C(/C#N)c2nc3ccccc3[nH]2)c1OCC(=O)O`, for which the “hERG current change (%, negative = inhibition) at 10uM” value worked out at 14.1%.

`COc1ccc(C2c3ccc(O)cc3Oc3ncn(Cc4ccco4)c(=N)c32)cc1OC` (stereo not shown): the “hERG current change (%, negative = inhibition) at 10uM” value is reported as -74.4%.

As to `O=c1cc(CSc2nnc(C3CC3)n2Cc2ccccc2)nc2sccn12`, the “hERG current change (%, negative = inhibition) at 10uM” value is reported as 11.7%.

`Cc1ccccc1-n1c(SCC(=O)N(C)C2CCS(=O)(=O)C2)nc2ccccc2c1=O` (stereo not shown): the “hERG current change (%, negative = inhibition) at 10uM” value amounted to 11.6%.

Regarding `O=C(Nc1ccnn1C1CCN(Cc2cc(Cl)ccc2O)CC1)c1cccnc1`, the “hERG current change (%, negative = inhibition) at 10uM” value is given as -9.31%.

`COc1ccc(-c2[nH]ncc2CN2CCC(N3CCSCC3)CC2)cc1F`: the “hERG current change (%, negative = inhibition) at 10uM” value was -22.5%.

Take `CCOC(=O)c1ccc2c(c1)n(Cc1ccccc1)c(C)[n+]2CC.[O-][Cl+3]([O-])([O-])[O-]`: the “hERG current change (%, negative = inhibition) at 10uM” value stood at -7.56%.

With `Cc1nnc(NC(=O)CSc2nnc(CNC(=O)C34CC5CC(CC(C5)C3)C4)n2C2CCCCC2)s1`, the “hERG current change (%, negative = inhibition) at 10uM” value was determined as 2.98%.

Take `COc1c(C)cccc1C(=O)Nc1cc(Cl)ccc1N1CCOCC1`: the “hERG current change (%, negative = inhibition) at 10uM” value is 7.1%.

With `O=C(NCCc1ccccc1)/C(=C\c1ccc([N+](=O)[O-])cc1)NC(=O)c1ccccc1`, the “hERG current change (%, negative = inhibition) at 10uM” value is given as -14.6%.

For `Cc1ccc(S(=O)(=O)N2CCN(c3ccc([N+](=O)[O-])c(Sc4nncn4C)c3)CC2)cc1`, the “hERG current change (%, negative = inhibition) at 10uM” value was -62.3%.

As for `COc1ccc(OC)c(S(=O)(=O)N2CCN(CC(O)COc3ccc(C#N)cc3)CC2)c1` (stereo not shown), the “hERG current change (%, negative = inhibition) at 10uM” value was -66.2%.
